From PubChem BioAssay (NCI)
The panel holds about 83,000 compounds, 20% with a hit somewhere; the sample as a whole holds those more often.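 96-well plates, one dose, 48 hours. Percent growth reported; active if below 10.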 Calls of active or inactive are those of the source.

Tests used:
Assay in all cases: NCI-60 one-dose screen, 48 h (100 = growth as untreated, 0 = no growth, -100 = all killed)
NCI-H23 lung = settings: 10 µM unless noted
NCI-H226 lung = settings: 10 µM unless noted
NCI-H322M lung = settings: 10 µM unless noted
HOP-62 NSCLC = settings: 10 µM unless noted
NCI-H460 lung = settings: 10 µM unless noted
HOP-92 NSCLC = settings: 10 µM unless noted
NCI-H522 lung = settings: 10 µM unless noted
A549/ATCC NSCLC = settings: 10 µM unless noted
786-0 renal = settings: 10 µM unless noted
COLO 205 colon = settings: 10 µM unless noted
DU-145 prostate = settings: 10 µM unless noted
K-562 leukemia = settings: 10 µM unless noted
MALME-3M melanoma = settings: 10 µM unless noted
MDA-MB-231 breast = settings: 10 µM unless noted
RXF 393 renal = settings: 10 µM unless noted
SF-268 CNS = settings: 10 µM unless noted
SF-295 CNS = settings: 10 µM unless noted
SF-539 CNS = settings: 10 µM unless noted
UACC-257 melanoma = settings: 10 µM
M14 melanoma = settings: 10 µM unless noted

Measured: growth

CC(=O)Nc1cccc(-n2cnc3cc(-c4ccc(O)cc4)ccc32)c1
inactive: NCI-H23 lung 47.8% | NCI-H226 lung 37.9% | NCI-H322M lung 56.6% | HOP-62 NSCLC 38.4% | NCI-H460 lung 15.9% | HOP-92 NSCLC 49.5% | A549/ATCC NSCLC 50.4% | 786-0 renal 45.6% | COLO 205 colon 66.3% | DU-145 prostate 27.9% | MALME-3M melanoma 73.7% | MDA-MB-231 breast 61.1% | SF-268 CNS 46.2% | SF-295 CNS 17.1% | UACC-257 melanoma 79.6% | M14 melanoma 53.2%
active: NCI-H522 lung -29.8% | K-562 leukemia 8.67% | RXF 393 renal -6.91% | SF-539 CNS -5.03%

Cc1ccc(Cc2cnc(NC(=O)/C(C#N)=C/c3ccc(-c4ccc(Cl)cc4)o3)s2)cc1
inactive: NCI-H23 lung 91.3% | NCI-H226 lung 117% | NCI-H322M lung 84.9% | HOP-62 NSCLC 101% | NCI-H460 lung 83.8% | HOP-92 NSCLC 66.9% | NCI-H522 lung 96.9% | A549/ATCC NSCLC 103% | 786-0 renal 99.9% | COLO 205 colon 93.8% | DU-145 prostate 84% | K-562 leukemia 88.7% | MALME-3M melanoma 98.8% | MDA-MB-231 breast 97.4% | RXF 393 renal 61% | SF-268 CNS 95.3% | SF-295 CNS 102% | SF-539 CNS 98.4% | UACC-257 melanoma 100% | M14 melanoma 95.9%

O=C(NCCCCCCNC(=O)c1c2c(nc3ccccc13)-c1cccnc1SC2)c1c2c(nc3ccccc13)-c1cccnc1SC2
active: MALME-3M melanoma -16.5%
inactive: NCI-H23 lung 63.1% | NCI-H226 lung 82.6% | NCI-H322M lung 71.9% | HOP-62 NSCLC 43.9% | NCI-H460 lung 75% | HOP-92 NSCLC 50.8% | NCI-H522 lung 95.7% | A549/ATCC NSCLC 70.6% | 786-0 renal 76.5% | COLO 205 colon 28.8% | DU-145 prostate 104% | K-562 leukemia 73.4% | MDA-MB-231 breast 59.3% | RXF 393 renal 73.4% | SF-268 CNS 77.7% | SF-295 CNS 94.7% | SF-539 CNS 86.8% | UACC-257 melanoma 17.1% | M14 melanoma 30.8%

Oc1ccc(CSc2nnc(-c3ccc(Br)cc3)o2)c2cccnc12
inactive: NCI-H23 lung 38.3% | NCI-H226 lung 61.5% | NCI-H322M lung 35.7% | HOP-62 NSCLC 21.9% | NCI-H460 lung 10.8% | NCI-H522 lung 29.4% | A549/ATCC NSCLC 29.8% | 786-0 renal 39.9% | COLO 205 colon 100% | DU-145 prostate 40.2% | K-562 leukemia 15.2% | MALME-3M melanoma 58.5% | MDA-MB-231 breast 51.4% | RXF 393 renal 60.9% | SF-268 CNS 31.3% | SF-295 CNS 11.3% | SF-539 CNS 28.4% | UACC-257 melanoma 29.7% | M14 melanoma 31.5%
active: HOP-92 NSCLC 5.88%

CC1(C)CC[C@]2(C(=O)O)CC[C@]3(C)C(=CCC4[C@@]5(C)C[C@@H](O)[C@@H]6OC(c7ccccc7O)OC[C@@]6(C)C5CC[C@]43C)C2C1 (stereo not given in full)
inactive: NCI-H23 lung 58.2% | NCI-H226 lung 87% | NCI-H322M lung 40.5% | HOP-62 NSCLC 45.6% | NCI-H460 lung 46% | HOP-92 NSCLC 52% | NCI-H522 lung 53.6% | A549/ATCC NSCLC 27.7% | 786-0 renal 22.2% | COLO 205 colon 29.7% | DU-145 prostate 44.1% | K-562 leukemia 40.6% | MALME-3M melanoma 83.9% | MDA-MB-231 breast 82.5% | RXF 393 renal 76.9% | SF-268 CNS 56% | SF-295 CNS 30.2% | SF-539 CNS 63.7% | UACC-257 melanoma 93.7% | M14 melanoma 43.3%

CCCCSc1nnc(-c2ccc(-c3ccc(Cl)cc3)nc2C)o1
inactive: NCI-H23 lung 95% | NCI-H226 lung 95.9% | NCI-H322M lung 103% | HOP-62 NSCLC 108% | NCI-H460 lung 101% | HOP-92 NSCLC 93.4% | NCI-H522 lung 98% | A549/ATCC NSCLC 102% | 786-0 renal 96.9% | COLO 205 colon 101% | DU-145 prostate 98.2% | K-562 leukemia 90.1% | MALME-3M melanoma 102% | MDA-MB-231 breast 104% | RXF 393 renal 110% | SF-268 CNS 103% | SF-295 CNS 96.8% | SF-539 CNS 98.1% | UACC-257 melanoma 106% | M14 melanoma 104%

COc1cc(/C=N/Nc2ccnc3cc(Cl)ccc23)cc(OC)c1O
active: NCI-H23 lung -42% | NCI-H322M lung -45.1% | HOP-62 NSCLC -78% | NCI-H460 lung -63.9% | HOP-92 NSCLC -74% | NCI-H522 lung -73.8% | A549/ATCC NSCLC -82.2% | 786-0 renal -87.5% | DU-145 prostate -24.6% | K-562 leukemia -54.8% | MALME-3M melanoma -88.3% | MDA-MB-231 breast -74.6% | RXF 393 renal -86.8% | SF-268 CNS -37.3% | SF-295 CNS -80.3% | SF-539 CNS -85% | M14 melanoma -90.1%
inactive: NCI-H226 lung 96.2% | COLO 205 colon 72% | UACC-257 melanoma 112%
